Pf Dd2 inh – Plasmodium falciparum Dd2 growth inhibition; P. falciparum Dd2 growth, SYBR Green, 72 h; Potency, µM (highest dose often 28.9 µM), inactives show at the highest dose activity, negative = inhibition, most hits filed as inhibitors; hit rate 4.3% among 120,000; AID 1347417; active means well fitted inhibition curve with a large enough effect;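 further: plate controls were DMSO vehicle for no effect and reference drug for full effect; nearly all actives have a fitted effect of over 65% in size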
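Infected erythrocytes (Dd2, 0.3% parasitemia, 2.5% hematocrit final) are added to compound in RPMI-1640/Albumax II medium, grown 72 h at 37C in low oxygen, then lysed with saponin/Triton-X containing SYBR Green and read by fluorescence.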
* hit, by the source's call; [ ] = another dose, or the depositor's remark. The sample as a whole holds a higher share of hits than the screen did. Potency means the concentration at half of the fitted maximal effect.

`CN1C(=O)c2cccn2CC1CNS(=O)(=O)Cc1ccccc1` (configuration not stated) gave Pf Dd2 inh -20%.
For Cc1noc(C)c1[S+](=O)([O-])N1CCC2(CC1)Cc1ccccc1NC2=O the results were Pf Dd2 inh -11%.
For Cn1ccc(C(=O)N2CCC(c3nnc4n3C(C(=O)N3CCOCC3)CC4)CC2)n1 (configuration not stated) the results were Pf Dd2 inh 16%.
CC(=O)N1CCC(N[C@H]2C[C@@H](Cc3cc(CN(C)Cc4ccccc4)on3)C2(C)C)CC1 was read as Pf Dd2 inh -26%.
For CCCNC(=O)C1COC2(CCN(C(=O)Cc3ccccc3)CC2)N1C(=O)c1cccc(C)c1 (configuration not stated) the results were Pf Dd2 inh inactive.
Cc1cc(NC(=O)Nc2csc3c2CCCC3)ccc1Br was read as Pf Dd2 inh 13µM*.
For CCS(=O)(=O)c1c(Nc2cc(C)ccc2C)sc(C(=O)c2ccccc2)c1N the results were Pf Dd2 inh -21%.
Screening Cc1ncoc1C(=O)N1CCOc2ccc(CCC(N)=O)cc2C1 returned Pf Dd2 inh -6%.
`O=C(c1ccccc1F)N1CCC2(CC1)C(=NC1CCCCC1)NC(=O)N2c1cccnc1` gave Pf Dd2 inh 19%.
Cc1cnc(-c2ccccc2)n1CCNC(=O)NCc1ccccc1 was read as Pf Dd2 inh inactive.
Oc1ccccc1CN1CCOC[C@H]1c1ncc(-c2ccc(F)cc2F)[nH]1 was read as Pf Dd2 inh 3.2µM*.
Screening CC(C)C[C@@H]1N[C@H](C(=O)N2CCOCC2)Cc2cn(CC3CC3)c3cccc1c23 returned Pf Dd2 inh -21%[44.1 µM].
Screening Cc1ccc(CSc2cn(CC(=O)N3CCCCC3)c3ccccc23)cc1 returned Pf Dd2 inh -19%.
`CN(C)C[C@@H]1CN(c2ccncn2)C[C@H]1NC(=O)c1cccn1C` gave Pf Dd2 inh -20%.
For CCCOc1ccc(C(=O)N(Cc2ccco2)Cc2ccco2)cc1 the results were Pf Dd2 inh 24%.
For CSc1ccc(-c2ccc3c(c2)C(=O)N2CC[C@H](NC(=O)C4CCCC4)[C@H]2C(=O)N3)cc1 the results were Pf Dd2 inh inactive.
For Cc1cccc2c1N(Cc1ccccc1OCCC(C)C)C(=O)C2=O the results were Pf Dd2 inh 10µM*.
`COc1ccccc1CC(=O)Nc1ccc2ncnc(N3CCCCC3)c2c1` gave Pf Dd2 inh inactive.
Screening C[S+](=O)([O-])N1CCC(Cn2ccc3c(N4CCOCC4)nc(-c4cccc5[nH]ncc45)cc32)CC1 returned Pf Dd2 inh inactive.
Screening Cn1nccc1CN1CCn2c(nnc2C2CCCNC2)C1 (configuration not stated) returned Pf Dd2 inh -6%[44.1 µM].
Screening COCCNC(=O)[C@H]1C[C@H](Oc2ccccc2)CN1C(=O)Nc1ccc2c(c1)OCCO2 returned Pf Dd2 inh inactive.
`Cn1ccnc1CN[C@@H]1CO[C@H](CNC(=O)c2ccc(F)cc2)[C@H]1O` gave Pf Dd2 inh -12%[44.1 µM].
For Cc1ccc(CN2CCC(CNC(=O)Nc3ccccc3F)CC2)cc1 the results were Pf Dd2 inh inactive.
CS(=O)(=O)NC[C@H]1Cn2c(-c3ccc(F)cc3)cnc2CO1 was read as Pf Dd2 inh -4%[44.1 µM].
CCOc1ccc(NCc2cccn2-c2nnc(N3CCC(C(=O)NCc4cccc(OC)c4)CC3)s2)cc1 was read as Pf Dd2 inh inactive.
`CCOc1cc(=O)n2c(c1C(=O)N1CCN(c3cccc(Cl)c3)CC1)CCCC2` gave Pf Dd2 inh -10%.
`Cc1nnc(-c2cc(-c3cccc(O)c3)ccn2)n1CCc1ccccc1` gave Pf Dd2 inh inactive.
`Cc1cc(NC(=O)CCCn2c(C)c3cnn(-c4ccccc4)c(=O)c3c2C)ccc1Br` gave Pf Dd2 inh 11µM*.
Cc1cc(Cl)ccc1OCCN1CCN(CC2(O)CCCNC2)CC1 (configuration not stated) was read as Pf Dd2 inh 8.9µM*.
Screening Cn1nccc1C(=O)N1CCC[C@H](n2c(=O)n(C)c3cccnc32)C1 returned Pf Dd2 inh inactive.
`CCCOc1cccc(C2c3c(-c4ccccc4O)n[nH]c3C(=O)N2Cc2ccco2)c1` (configuration not stated) gave Pf Dd2 inh 5.6µM*.
For COc1ccc(CC(=O)Nc2ccc([C@H]3OCC(=O)N(Cc4nccn4C)[C@@H]3CO)cc2)cc1 the results were Pf Dd2 inh inactive.

From PubChem BioAssay
